Measurements from PubChem BioAssay AID1508600 (Functional Genomics Laboratory (NCATS/FGL), 2020).
Out of some 53,000 sequences screened, about 3,700 (7%) were called active.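 The calls were made as follows: active = gene knockdowns whose robust z-score for IL-1 alpha signal is at least 2 or at most -2, so actives lie on both sides; inactive = the rest.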 The sample as a whole holds a higher share of actives than the screen did.

experiment: Components of the Cytosolic LPS Sensing Pathway: Gene Identification via Genome-wide siRNA Screen; conditions: RAW264.7 macrophages, IL-1a HTRF, actives lie on both sides, screened at 100 nM (by protocol), cells primed 5 h with Pam3CSK4 first;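 also: robust z of the log signal after scaling to non-targeting control siRNA wells of the plate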
In short: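 Supernatant IL-1a by HTRF from RAW264.7 cells primed with Pam3CSK4 (5 hours) and transfected with LipidA (24 hour) after 48h siRNA knockdown at 100 nM; cell viability checked with CellTiter-Glo.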

z-score, active:
GGAAAUUUGGAAAUUGCCUTT against Ntm 2.46
GCUCUCAGCAAAAACCGAGTT against Kif26b 2.98
GGAGCUGAUAGGACUGAUGTT against Snap47 2.16
CCCAUGGAAUGAAAACAACTT against Gm4894 2.58
GCCUAUGAUAAGUCUGUGUTT against Ifitm10 -2.25
GGAAGUAAAGGGAUUUAACTT against Ankrd46 2.19
GGCCAGGACCUAAAUACAATT against Tmem231 3.25
GUACAAGCCACUGGAUCUGTT against Smad6 5.56
GUCACAGAAAGCUUAGUCCTT against Olfr427 -2.93
GGCUCGUCAAAUCAAGUAUTT against H2bc6 -2.37
GGUGUUCGUCAUAUGGAAUTT against Tex46 3.71
GCUCCUUUAGUCCUCACCATT against Mrpl10 -2.15
GGAAGGAACUCAAGAAGACTT against Ifrd1 2.13
GGUCUGAUUGUCCUCUCUUTT against Slc35b4 3.25
GGAAGUAGGAUGAUGUUGGTT against Hmga1 -2.08

z-score, inactive:
GGCAGCUGAUCAGAAAUCATT against Gabrg3 -1.13
GGAGGAGACUAAAGAAAAUTT against Myf6 -1.53
GGUUGAGUGUUUGAAGUCATT against Slc38a11 -1.9
GCCUAGACCUAAGCAUAGCTT against Prpmp5 0.228
GCACAAUGGAAGGUGUCCUTT against Tas2r114 0.597
GGAAGAAAAAGAUGAGAAATT against Hrc 0.394
GCACUCAGCUAGGUGAAGATT against Hnrnpul1 -0.186
CGAACUUGUACAGAAGAAUTT against Slfn3 -0.311
GCGAAUAUCCAACCUAUCUTT against Itgb7 -0.687
GGACUUUAGUGACAGCUAUTT against Fam243 -0.233
CGAGCUGUUAGAAUUCAGATT against Jakmip1 -0.818
GGACGGGAUUGAGCCUAUGTT against Eif4e 1.65
CCAGUGAUAACUCUCUUGUTT against A830039N20Rik 1.23
GGAUGUGAUGAAGUUGGCCTT against Olfr78 -1.96
GCUAUAUUGUUAGCACACATT against Hmgn2 0.326
GGAAAGCUUCAGAAUCUAATT against Bckdk -0.365
CGGACACAUGAUUGUCUUCTT against Npas1 1.25
GGGCAUUGCCAGGAAUUAUTT against Lrp1b 1.31
GCCUUUUAAUAGAUGUCAUTT against Vta1 -0.201
CGAGGAUGCUUUUUAAAAATT against Inip -0.0653
GCAGUGUAUUGGUAAUCAATT against Olfr630 1.44
CCAUACACAUGUAAUUCUCTT against Zmat3 -0.159
GGUUGUGAUCAAUUAUUCATT against Evl 1.27
GGUUUACUUCCCAUACCUGTT against Pold1 0.701
GCACAUCUUGGACCGUUUCTT against Lhx3 0.851
GCCAAGGACUCAGUGAAUGTT against Iqsec2 -1.19
GGAGGAAAUAUGUUAACUATT against Atp6ap2 1.22
GGCUUUCUCCAAGCUAUAUTT against Tdgf1 -1.83
GCUAACAGCAUCCUUUUUGTT against Vmn1r50 -0.843
GGAAGAUGUAUUCUUCUCCTT against Gemin4 0.499
GGUCUUUUCUAUUAUGGGATT against Strc 1.22
GCCUAAGUUCUAGCAAAAUTT against Spata31d1d 0.514
GGUCCAUGCUCUCAUGAGUTT against Batf2 -1.34
CGUUUAAAGACUAGCAAGATT against Tab1 0.0468
GGCCUAAUUUCCUCUAAUATT against Padi1 0.452
GCAUUUGGGCAACGAGAUGTT against Nr5a1 -1.3
CCCAUUAAGGUAUAAUAUCTT against Olfr855 -0.301
CCAUCAGUUUCAUUAUUGGTT against Fpr-rs6 -0.605
GGCAGUUGAUUCCUUUAAATT against Baz1a 0.0425
GGAAAACAAGGAACAUGCGTT against Scgb1b2 0.138
GGGAGAGUCAAAAAAAGAUTT against Khdrbs1 -0.536
GGUGGUUUUUUGUUGUUGUTT against Lhfpl4 0.277
GAGGGCUCUACAGUUUUUATT against Atp5g3 0.952
GGAAGUCUCUAUCCUGAACTT against Prss50 -0.24
CGGGUUUCAUUAUUAUUCCTT against Foxa1 -0.352
GGAAUGUUACCCUUCAACUTT against Slc25a13 -0.0366
CGUGGAAGAAAUAAUUAGGTT against Faap24 0.664
CCGAGUAAGUUUAACUAAGTT against Lrrc39 -0.501
GCUCACAUUGAGUGGUUGGTT against Ncbp3 0.542
CCAAUUCGUGUUAAGGAACTT against Riox2 0.212
GCUAGUUAAGAGGAGGCUGTT against Nob1 -0.252
GGACAAGGAGGAUUUCUUCTT against Nprl2 -0.226
GGGACAAAAACACAUGUACTT against Kif5c 0.773
GGAGUUAAACCACUCAAGATT against Ceacam11 -0.262
